Experimental data: PubChem BioAssay AID618 (Sanford-Burnham Center for Chemical Genomics, 2007)
In all, about 87,000 compounds went through this assay and about 540 (0.62%) were called active. A call without a number means that no potency is given here. How the calls were made is not given here. Only a selection was taken, and actives are over-represented in it overall. Potency and affinity values are given separately.

Assay: MT1-MMP gene expression reporter suppression – cell-based, luciferase reporter, luminescence (AID 618);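 further: actives suppress MT1-MMP promoter-driven transcription so potencies describe inhibitors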
Settings: MT1-MMP promoter luciferase reporter cells

SMILES | outcome
O=C(Nc1nnc(C(F)(F)F)s1)C1COc2ccccc2O1 (centres undefined) | inactive
Cc1ccc(NC2=NC(c3ccc(O)cc3)n3c(nc(C)cc3=O)N2)cc1 (centres undefined) | inactive
COc1ccc(-c2cc3nc4n(c(=O)c3s2)CCOC4)cc1 | inactive
CCn1c(C(=O)Nc2ccsc2C(=O)OC)cc2sc(Cl)cc21 | inactive
COc1cc(C2CC(=O)n3c(nc4ccccc43)S2)cc(OC)c1OC (centres undefined) | inactive
Cc1ccc(Nc2cc(C)nn2-c2nc(C)cc(=O)[nH]2)cc1 | active
C=CCNc1ncnc2c1cnn2-c1ccc(Cl)cc1 | inactive
CCC1CCCCN1S(=O)(=O)c1ccc(NC(=O)CSc2ncccc2C(=O)O)cc1 (centres undefined) | inactive
N#CC1=C(N)SC(N)=C(C#N)C1C1CC=CCC1 (centres undefined) | inactive
CCC(OC(=O)c1cc2sccc2n1C)C(=O)NCC1CCCO1 (centres undefined) | inactive
Nc1ccc(-c2cnc(-c3ccc(N)cc3)nc2)cc1 | inactive
CC(=Nc1ccccc1)C1=C(O)CSC1=O | inactive
CC(=O)CSc1nnc(-c2ccc3c(c2)OCO3)o1 | inactive
Cc1ccc(NC(=O)c2ccccc2)s1 | active
C/C(N)=C(/C#N)C(=O)COC(=O)COc1ccc(Cl)cc1 | inactive
N#CC1=C(N)C(C#N)(C#N)[C@H](c2ccoc2)[C@H]2CN(Cc3ccccc3)CC=C12 | active
O=C(CCCO)c1ccc2c(c1)OCCO2 | inactive

SMILES | outcome
CCc1ccc2oc(-c3cccc(NC(=O)c4cccnc4)c3)nc2c1 | inactive
CCOC(=O)c1ccccc1NC(=O)CN(c1ccccc1C)S(C)(=O)=O | inactive
Nc1nc(-c2ccc(Cl)cc2)cn1N | inactive
Brc1ccc(-c2ncc(-c3ccccc3)cn2)cc1 | inactive
O=S(=O)(NCc1ccc(Cl)cc1)c1cnc[nH]1 | inactive
Cc1nc2ccc3nc(NC(=O)C4COc5ccccc5O4)sc3c2s1 (centres undefined) | inactive
Cc1cc(NC(=O)COC(=O)[C@H](Cc2c[nH]c3ccccc23)NC(=O)c2ccc(F)cc2)no1 | inactive
S=C(Nc1ccccc1)c1ccccn1 | inactive
O=C(COc1ccc(Cl)cc1Cl)Nc1ccc(Cl)cn1 | inactive
COCCn1c(C)cc(C(=O)COC(=O)c2n[nH]c3ccccc23)c1C | active
CC(C)c1nc(=S)c2ccccc2[nH]1 | inactive
O=C(O)CSc1nnc(-c2ccc3c(c2)OCO3)o1 | inactive
O=C(CNC(=O)c1ccco1)NCC(=O)OC(C(=O)c1ccccc1)c1ccc(Cl)cc1 (centres undefined) | inactive
CCCNc1cc(C)oc(=O)c1C(=O)CCC | inactive
Cc1ccc(C(=O)CC(=O)c2cc(Cl)ccc2O)cc1 | inactive
CCC1=C/C(=C/N(C)c2ccccc2)C(=O)S1 | inactive
COc1ccccc1/C=N/NC(=O)C1=NNC(c2ccccc2)(c2ccccc2)C1 | inactive
